# Results filed as inconclusive are left out. Entries that show only a call come without a potency. Calls of active or inactive are those of the source. Unless noted, calls come from the whole dose curve; as a rule, active = well fitted curve in the direction sought with a large enough effect in the repeat runs; inconclusive = weak or mixed curves; inactive = no such curve, though single readings can be large; an effect the other way counts as inactive or inconclusive.
# How the values were obtained:
# [1] = qHTS assay to identify small molecule antagonists of the estrogen related receptor (ERR) signaling pathway (AID 1224819; note: nearly all actives have a fitted effect of over 50% in size; note: potency is the fitted concentration of half-maximal effect)
# How it was run: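 Luminescence readout (One-Glo, 30 min, RT) of ERR cell line after 18 h compound exposure at 37 C; cells seeded 2,000/well, pre-incubated 6 h, compounds pinned from DMSO stocks.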
# [2] = qHTS assay to identify small molecule agonists of the estrogen related receptor (ERR) signaling pathway (AID 1224820)
# How it was run: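 Quantitative HTS of the LOPAC library used NTP ERR reporter cells treated 18 h at 37 C. Signal is luminescence after One-Glo addition and a 30 min room-temperature incubation.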
# [3] = system: estrogen-related receptor alpha (ERRalpha) with PGC-1alpha coactivator, human; assay: qHTS assay to identify small molecule antagonists of the estrogen related receptor signaling pathway with the pleiotropic PPARgamma coactivator (PGC) (AID 1224821; calls by dose curve; note: nearly all actives have a fitted effect of over 50% in size; note: potency is the fitted concentration of half-maximal effect)
# How it was run: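 Quantitative HTS for antagonism: PGC/ERR cells received compounds after 6 h attachment and were incubated 18 h at 37 C, with luminescence (One-Glo) as the endpoint.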
# [4] = qHTS assay to identify small molecule antagonists of the estrogen related receptor signaling pathway with the pleiotropic PPARgamma coactivator (PGC) cell viability counter screen (AID 1224822; note: potency is the fitted concentration of half-maximal effect;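 note: viability read after 17.5 h compound exposure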)
# How it was run: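 PGC/ERR cells were plated at 2,000 per well and allowed 6 h to settle before compound addition. Following 17.5 h at 37 C, CellTiter-Fluor reagent was added and fluorescence was read 30 min later.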
# [5] = qHTS assay to identify small molecule agonists of the estrogen related receptor signaling pathway with the pleiotropic PPARgamma coactivator (PGC) (AID 1224823); note: potency is the fitted concentration of half-maximal effect
# How it was run: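 Cell-based luciferase assay in the NTP-supplied PGC/ERR line, 2,000 cells/well; 18 h compound exposure at 37 C, luminescence after One-Glo.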
Compound,Potency [1],Potency [2],Potency [3],Potency [4],Potency [5]
CO/N=C(\C(=O)N[C@@H]1C(=O)N2C(C(=O)O)=C(CSc3nc(=O)c(O)nn3C)CSC12)c1csc(N)n1 (stereo not given in full),inactive,inactive,inactive,inactive,inactive
CNCCC(Oc1ccccc1C)c1ccccc1 (stereo not given),inactive,inactive,inactive,inactive,inactive
NCCCCN=C(N)N,inactive,inactive,inactive,inactive,inactive
CN=C(N)NCCC[C@H](N)C(=O)O,inactive,inactive,inactive,inactive,inactive
C[C@H]1CC2C3CCC4=CC(=O)C=C[C@]4(C)[C@@]3(Cl)[C@@H](O)C[C@]2(C)[C@@]1(O)C(=O)CO (stereo not given in full),inactive,inactive,inactive,inactive,inactive
COc1ccccc1N1CCN(CCCNc2c(C)c(=O)n(C)c(=O)n2C)CC1,inactive,inactive,inactive,inactive,inactive
O=[N+]([O-])c1cccc2c(Br)[nH]nc12,inactive,inactive,inactive,inactive,inactive
O=c1cc(-c2ccccc2)[nH]c2nc(Cl)ccc12,inactive,inactive,inactive,inactive,inactive
N=c1c[n+](N2CCOCC2)[n-]o1,inactive,inactive,inactive,inactive,inactive
Cc1cn([C@H]2CC(N=[N+]=[N-])[C@@H](CO)O2)c(=O)[nH]c1=O (stereo not given in full),inactive,inactive,inactive,inactive,inactive
O=C1NC(=O)/C(=C/c2ccc(-c3ccc(F)cc3O)o2)S1,inactive,inactive,inactive,inactive,inactive
CCCn1c(=O)[nH]c(=O)c2[nH]cnc21,inactive,inactive,inactive,inactive,inactive
Nc1ccc(CCNc2ncnc3c2ncn3C2OC(CO)C(O)C2O)cc1 (stereo not given),inactive,inactive,inactive,inactive,12.3 µM (active)
COc1ccc(C(=O)NCc2cccnc2)cc1C(=O)NCc1cccnc1,inactive,inactive,inactive,inactive,inactive
C#CCn1c(=O)c2c(ncn2C)n(C)c1=O,inactive,inactive,inactive,inactive,inactive
COc1ccc2c(c1)CCC1C2CC[C@@]2(C)C1CC[C@@H]2NCCCCCCN1C(=O)C=CC1=O (stereo not given in full),inactive,inactive,inactive,inactive,inactive
COC(=O)C1=CO[C@@H](O)[C@@H]2C(CO)=CC[C@H]12,inactive,inactive,inactive,inactive,inactive
O=C(N[C@@H](Cc1ccccc1)C(=O)CCl)OCc1ccccc1,21.1 µM (active),inactive,16.8 µM (active),16.8 µM (active),inactive
Cc1cccc(C(=O)NCN2CCN(c3ccccc3C#N)CC2)c1,inactive,inactive,inactive,inactive,inactive
COCc1nc2c([nH]1)c(=O)n(C)c(=O)n2CC(C)C,inactive,inactive,inactive,inactive,inactive
COc1ccc(CCN(C)CCc2ccc(OC)c(OC)c2)cc1OC,inactive,inactive,inactive,inactive,inactive
NCCS(=O)O,inactive,inactive,inactive,inactive,inactive
CCN(CC)CCn1c(=O)c(Cc2ccc(OC)cc2)nc2ccccc21,inactive,inactive,inactive,inactive,inactive
CCCCCCCCc1ccc(-c2ccc(C(=O)O)cc2)cc1,inactive,inactive,inactive,inactive,inactive
CCN(CC)CCOc1ccc(Nc2ncc3cc(-c4c(Cl)cccc4Cl)c(=O)n(C)c3n2)cc1,9.08 µM (active),inactive,inactive,1.74 µM (active),0.0908 µM (active)
CC1=C(C(=O)O)N2C(=O)[C@@H](NC(=O)C(N)c3ccccc3)[C@H]2SC1 (stereo not given in full),inactive,inactive,inactive,inactive,inactive
CCCn1c(=O)c2c(ncn2C)n(CCC)c1=O,inactive,inactive,inactive,inactive,inactive
CC(C)Cn1c(=O)n(C)c(=O)c2[nH]cnc21,inactive,inactive,inactive,inactive,inactive
C[C@@H](NCCc1ccc(O)cc1)[C@@H](O)c1ccc(O)cc1,inactive,inactive,inactive,inactive,inactive
O=C1NC(=O)C(c2ccccc2[N+](=O)[O-])=C1Nc1ccc(O)c(Cl)c1,inactive,inactive,inactive,inactive,inactive

# From PubChem BioAssay (Tox21)
